Test results: PubChem BioAssay (Tox21)
Results filed as inconclusive are left out. Calls of active or inactive are those of the source. Unless noted, calls come from the whole dose curve.

What was measured:
[1] = Nuclear factor erythroid 2-related factor 2/antioxidant responsive element (Nrf2/ARE) small molecule agonists: qHTS cell viability counter screen in human keratinocytes (AID 1919968; active = well fitted curve in the direction sought with a large enough effect in the repeat runs; an effect the other way counts as inactive or inconclusive; note: nearly all actives have a fitted effect of over 55% in size)
How it was run: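 Measured as CellTiter-Fluor fluorescence, this readout tracks cytotoxicity in the same wells as the ARE-luciferase screen. HaCaT reporter cells (1,500/well) received compounds after a 5 h pre-incubation and were exposed for 23 h.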

[2] = biological target: Gonadotropin-releasing hormone receptor (Homo sapiens) (UniProt P30968); experiment: Human gonadotropin-releasing hormone receptor (GnRHR) small molecule agonists, calcium flux assay in GnRHR-HEK293 cells (AID 1920063); note: nearly all actives have a fitted effect of over 35% in size
How it was run: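 Fluorescence kinetics (480 nm excitation, 540 nm emission; 3 min, 1 s steps) report calcium mobilisation in human GnRHR-HEK293 cells in agonist mode. Dye incubation: 1 h, 37 C.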

[3] = biological target: KiSS-1 receptor (Homo sapiens) (UniProt Q969F8); experiment: Human kisspeptin (KISS1R) small molecule agonists, calcium flux assay in KISS1R-HEK293 cells (AID 1920064; active = well fitted curve in the direction sought with a large enough effect in the repeat runs; an effect the other way counts as inactive or inconclusive)
How it was run: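 Measures KISS1R agonism through calcium-sensitive dye fluorescence in stably transfected HEK293 cells, read for 3 min after pin-tool compound delivery; 15-point titrations in triplicate.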

[4] = G protein-coupled receptor (GPCR) small molecule agonists, calcium flux assay: HEK293 wild type cell line counter screen (AID 1920065)
How it was run: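 Readout: fluorescence at 480 nm excitation/540 nm emission, sampled at 1 s intervals for 3 min. Cells had been cultured 18 h, then dye-loaded 1 h at 37 C before compound or ATP addition.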

[5] = p53 small molecule agonists, cell-based qHTS assay with human liver microsomes (AID 1963577);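 note: p53 response element beta-lactamase reporter cells with liver microsomes plus NADPH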
How it was run: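 Metabolically competent format: test substances, human liver microsomes and NADPH (both 0.5 mg/mL final) incubated with p53RE-bla cells 16 h at 37 C. Beta-lactamase reporter signal then quantified by fluorescence.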

[6] = p53 small molecule agonists, cell-based qHTS assay with rat liver microsomes (AID 1963578)
How it was run: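 Each plate received p53RE-bla cells, then compound, then rat liver microsomes and NADPH (both 0.5 mg/mL final). Plates were held 16 h at 37 C, and beta-lactamase activity was detected with LiveBLAzer over 2 h.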

[7] = p53 small molecule agonists, cell-based qHTS assay with human liver microsomes: qHTS cell viability counter screen (AID 1963579); note: nearly all actives have a fitted effect of over 45% in size
How it was run: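 Tox21 library compounds, delivered from DMSO stocks, were tested on p53RE-bla cells together with 0.5 mg/mL human liver microsomes and 0.5 mg/mL NADPH (final) over 16 h at 37 C; CellTiter-Glo luminescence served as the cytotoxicity measure.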

[8] = p53 small molecule agonists, cell-based qHTS assay with rat liver microsomes: qHTS cell viability counter screen (AID 1963580); note: nearly all actives have a fitted effect of over 45% in size
How it was run: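 p53RE-bla HCT-116 cells (4,000/well) rested 5 h at 37 C, then given Tox21 compounds in DMSO with rat liver microsomes (0.5 mg/mL final) plus NADPH (0.5 mg/mL final) for 16 h at 37 C. Viability read by CellTiter-Glo luminescence after 30 min at room temperature.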

[9] = p53 small molecule agonists, cell-based qHTS assay: qHTS cell viability counter screen (AID 1963581); note: nearly all actives have a fitted effect of over 45% in size
How it was run: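 In the same plates used for the p53 bla reporter, HCT-116 cells given compounds for 16 h at 37 C received CellTiter-Glo; luminescence was recorded 30 min later at room temperature.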

[10] = p53 small molecule agonists, cell-based qHTS assay (AID 1963582; active = well fitted activation curve with a large enough effect in the signal ratio in the repeat runs, not every such curve was filed as active; the % refers to the signal ratio)
How it was run: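 Compounds are pin-transferred in DMSO onto p53RE-bla cells and incubated 16 h at 37 C. The B/G FRET beta-lactamase substrate is then applied for 2 h at RT and fluorescence recorded.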

[11] = biological target: 5-hydroxytryptamine receptor 2A (Homo sapiens) (UniProt P28223); experiment: 5-hydroxytryptamine receptor 2A (HTR2A) small molecule antagonists, cell-based qHTS assay (AID 1963586); note: nearly all actives have a fitted effect of over 45% in size
How it was run: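 Antagonist-mode intracellular calcium assay: DOI (4 nM) added after 5 min compound pre-incubation at room temperature to dye-loaded HTR2A-CHO cells. Fluorescence followed for 3 min, sampled every second.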

[12] = biological target: 5-hydroxytryptamine receptor 2A (Homo sapiens) (UniProt P28223); experiment: 5-hydroxytryptamine receptor 2A (HTR2A) small molecule agonists, cell-based qHTS assay (AID 1963587); note: nearly all actives have a fitted effect of over 30% in size
How it was run: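 HTR2A-CHO cells, plated 18 h at 37 C/5% CO2, dye-loaded 1 h at 37 C; compounds in DMSO added by pin tool (agonist mode). Intracellular calcium flux read as kinetic fluorescence on FDSS over 2 min at 1 s intervals.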

[13] = biological target: Muscarinic acetylcholine receptor M1 (Homo sapiens) (UniProt P11229); experiment: Cholinergic receptor muscarinic 1 (CHRM1) small molecule antagonists, cell-based qHTS assay (AID 1963588); note: nearly all actives have a fitted effect of over 40% in size
How it was run: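 CHRM1-CHO calcium-flux assay, antagonist mode. Cells were seeded 18 h, dye-loaded 1 h at 37 C and given compound for 5 min at RT, then acetylcholine was added at 50nM. FDSS fluorescence was read 3 min; 15 concentrations, three runs.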

[14] = biological target: Muscarinic acetylcholine receptor M1 (Homo sapiens) (UniProt P11229); experiment: Cholinergic receptor muscarinic 1 (CHRM1) small molecule agonists, cell-based qHTS assay (AID 1963589); note: nearly all actives have a fitted effect of over 35% in size
How it was run: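 Each compound was tested at 15 concentrations across three independent runs on dye-loaded CHO cells stably expressing human CHRM1, reading intracellular calcium fluorescence kinetically at 1 sec intervals.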

[15] = cAMP Responsive Elements (CRE) small molecule agonists, cell-based qHTS assay (AID 1963590)
How it was run: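 Cell line: CRE-bla HEK 293T; medium DMEM/10% dialyzed FBS/0.1 mM NEAA/1 mM pyruvate/25 mM HEPES; 3 h compound exposure; beta-lactamase FRET readout after 2 h substrate loading at RT.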

[16] = biological target: Beta-2 adrenergic receptor (Homo sapiens) (UniProt P07550); experiment: Adrenergic beta2 receptor (ADRB2) small molecule antagonists, cell-based qHTS assay (AID 1963592); note: series mostly up to about 92 µM; nearly all actives have a fitted effect of over 50% in size
How it was run: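 Cells (CHO, stable ADRB2 overexpression) incubated 18-20hr at 37C; compounds added from DMSO; agonist mix (1nM isoproterenol, 100uM IBMX, 25uM Ro-20-1724) added; 0.5hr RT; d2-cAMP and anti-cAMP-cryptate added; 1hr RT; 665/615 nm read.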

[17] = biological target: D(2) dopamine receptor (Homo sapiens) (UniProt P14416); experiment: Dopamine D2 receptor (DRD2) small molecule agonists, cell-based qHTS assay (AID 1963594); note: nearly all actives have a fitted effect of over 35% in size
How it was run: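 HEK293 cells stably expressing DRD2 were cultured 24 h at 37 C, then given Ro20-1724 (0.1 mM final) and compounds for 10 min at room temperature. NKH477 (200nM) was then added for 30 min. cAMP was read by HTRF.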

[18] = biological target: D(2) dopamine receptor (Homo sapiens) (UniProt P14416); experiment: Dopamine D2 receptor (DRD2) small molecule antagonists, cell-based qHTS assay (AID 1963595; active = well fitted inhibition curve with a large enough effect in the signal ratio in the repeat runs, with a control signal flat; the % refers to the signal ratio)
How it was run: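 Human DRD2 antagonist qHTS measuring cAMP by HTRF. The cells are exposed to compound for 10 min, then to NKH477 (200 nM) and quinpirole (12 nM) for 30 min at RT, with Ro20-1724 (0.1 mM) present throughout.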

[19] = cAMP Responsive Elements (CRE) small molecule antagonists, cell-based qHTS assay (AID 1963591; active = well fitted inhibition curve with a large enough effect in the signal ratio in the repeat runs, not every such curve was filed as active; the % refers to the signal ratio)
How it was run: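 Inhibition of NKH477-driven (0.25 uM final) CRE-beta-lactamase signal in HEK293T cells, 3 h compound exposure at 37 °C, detected by FRET substrate fluorescence.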

[20] = biological target: Beta-2 adrenergic receptor (Homo sapiens) (UniProt P07550); experiment: Adrenergic beta2 receptor (ADRB2) small molecule agonists, cell-based qHTS assay (AID 1963593);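 note: CHO cells stably overexpressing human ADRB2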
How it was run: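 CHO cells stably over-expressing ADRB2 were plated overnight at 37C, then dosed with compounds plus a stimulation mix containing 100uM IBMX and 25uM Ro-20-1724 for 0.5hr at room temperature. cAMP was measured by HTRF competition, 1hr.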

Measured: Potency

Muscarinic acetylcholine receptor M1 (Homo sapiens), sequence (P11229 whole entry, looked up): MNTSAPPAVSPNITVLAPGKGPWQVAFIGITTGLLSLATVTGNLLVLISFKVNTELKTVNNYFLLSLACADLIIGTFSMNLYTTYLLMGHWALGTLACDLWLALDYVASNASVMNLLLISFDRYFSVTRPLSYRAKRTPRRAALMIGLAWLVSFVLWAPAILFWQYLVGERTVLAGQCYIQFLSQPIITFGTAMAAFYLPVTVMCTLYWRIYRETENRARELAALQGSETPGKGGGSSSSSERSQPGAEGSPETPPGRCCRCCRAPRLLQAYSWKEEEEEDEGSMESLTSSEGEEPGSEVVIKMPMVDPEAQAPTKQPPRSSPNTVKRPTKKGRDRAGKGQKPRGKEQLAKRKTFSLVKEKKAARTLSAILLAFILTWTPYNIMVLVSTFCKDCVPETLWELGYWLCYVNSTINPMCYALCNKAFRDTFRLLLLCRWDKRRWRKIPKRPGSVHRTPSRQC
KiSS-1 receptor (Homo sapiens), sequence (Q969F8 whole entry, looked up): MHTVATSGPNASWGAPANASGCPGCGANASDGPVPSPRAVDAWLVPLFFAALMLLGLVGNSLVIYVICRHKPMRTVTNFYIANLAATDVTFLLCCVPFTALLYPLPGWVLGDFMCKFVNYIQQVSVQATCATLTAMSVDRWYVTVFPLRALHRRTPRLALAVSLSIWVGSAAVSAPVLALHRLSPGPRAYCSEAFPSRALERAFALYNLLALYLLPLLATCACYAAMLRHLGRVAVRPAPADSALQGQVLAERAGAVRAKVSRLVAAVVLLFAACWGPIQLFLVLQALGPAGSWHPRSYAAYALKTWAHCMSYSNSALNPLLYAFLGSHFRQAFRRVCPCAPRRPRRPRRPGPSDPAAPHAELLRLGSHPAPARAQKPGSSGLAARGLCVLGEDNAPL
Gonadotropin-releasing hormone receptor (Homo sapiens), sequence (P30968 whole entry, looked up): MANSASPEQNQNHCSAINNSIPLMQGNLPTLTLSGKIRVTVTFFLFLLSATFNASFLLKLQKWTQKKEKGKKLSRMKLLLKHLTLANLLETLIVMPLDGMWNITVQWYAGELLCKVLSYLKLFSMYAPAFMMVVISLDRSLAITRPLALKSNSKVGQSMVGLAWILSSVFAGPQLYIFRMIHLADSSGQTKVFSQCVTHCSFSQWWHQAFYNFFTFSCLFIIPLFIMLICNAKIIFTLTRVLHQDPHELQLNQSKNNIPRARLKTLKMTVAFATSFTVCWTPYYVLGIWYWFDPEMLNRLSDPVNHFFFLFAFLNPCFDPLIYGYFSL
5-hydroxytryptamine receptor 2A (Homo sapiens), sequence (P28223 whole entry, looked up): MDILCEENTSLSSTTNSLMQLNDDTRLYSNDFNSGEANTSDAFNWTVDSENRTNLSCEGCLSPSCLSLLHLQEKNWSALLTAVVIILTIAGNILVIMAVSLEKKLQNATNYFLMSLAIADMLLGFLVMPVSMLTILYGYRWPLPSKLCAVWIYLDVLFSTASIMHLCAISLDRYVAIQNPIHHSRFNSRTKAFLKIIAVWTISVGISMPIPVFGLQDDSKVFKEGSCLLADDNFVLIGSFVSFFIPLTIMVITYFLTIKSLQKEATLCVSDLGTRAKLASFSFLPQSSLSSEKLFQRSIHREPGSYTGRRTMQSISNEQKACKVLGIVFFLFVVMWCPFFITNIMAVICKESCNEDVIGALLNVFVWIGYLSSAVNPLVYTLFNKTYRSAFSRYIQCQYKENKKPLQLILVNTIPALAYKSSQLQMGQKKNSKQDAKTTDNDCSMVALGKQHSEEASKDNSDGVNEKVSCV
Beta-2 adrenergic receptor (Homo sapiens), sequence (P07550 whole entry, looked up): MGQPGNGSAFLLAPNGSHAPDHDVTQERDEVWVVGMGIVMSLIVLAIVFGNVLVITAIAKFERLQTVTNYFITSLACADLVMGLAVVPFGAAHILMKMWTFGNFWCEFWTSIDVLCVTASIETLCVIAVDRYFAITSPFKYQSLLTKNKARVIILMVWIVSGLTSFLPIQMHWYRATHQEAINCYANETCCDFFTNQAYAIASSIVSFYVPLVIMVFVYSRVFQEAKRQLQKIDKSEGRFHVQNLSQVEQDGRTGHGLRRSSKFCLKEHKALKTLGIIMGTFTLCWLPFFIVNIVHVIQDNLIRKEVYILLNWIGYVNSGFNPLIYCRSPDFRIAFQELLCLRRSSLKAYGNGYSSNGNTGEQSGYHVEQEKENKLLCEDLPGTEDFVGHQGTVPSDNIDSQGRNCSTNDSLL
D(2) dopamine receptor (Homo sapiens), sequence (P14416 whole entry, looked up): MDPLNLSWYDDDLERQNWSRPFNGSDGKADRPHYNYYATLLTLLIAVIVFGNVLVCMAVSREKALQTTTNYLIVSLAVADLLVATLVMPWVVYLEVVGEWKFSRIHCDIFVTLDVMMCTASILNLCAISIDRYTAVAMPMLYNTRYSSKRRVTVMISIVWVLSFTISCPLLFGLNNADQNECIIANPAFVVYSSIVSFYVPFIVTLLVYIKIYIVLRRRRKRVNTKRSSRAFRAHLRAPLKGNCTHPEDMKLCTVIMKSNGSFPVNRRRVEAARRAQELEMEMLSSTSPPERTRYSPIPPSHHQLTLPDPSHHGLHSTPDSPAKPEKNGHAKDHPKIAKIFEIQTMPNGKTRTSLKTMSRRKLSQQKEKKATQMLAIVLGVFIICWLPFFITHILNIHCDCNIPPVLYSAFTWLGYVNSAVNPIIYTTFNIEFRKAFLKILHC

CCN(Cc1cccc(S(=O)(=O)O)c1)c1ccc(C(=C2C=CC(=[N+](CC)Cc3cccc(S(=O)(=O)[O-])c3)C=C2)c2ccccc2)cc1
not listed: [19] | [20]
inactive: all other assays above

O=C(Cl)c1cc(C(=O)Cl)cc(C(=O)Cl)c1
not listed: [15] | [16] | [19] | [20]
inactive: all other assays above

Cc1ccc2c(Br)cc(Br)c(O)c2n1
not listed: [11] | [13] | [14] | [19] | [20]
inactive: all other assays above

Clc1ccc(C(Cn2ccnc2)OCc2ccc(Sc3ccccc3)cc2)c(Cl)c1 (stereo not given)
not listed: [11] | [12] | [20]
inactive: all other assays above

O=[N+]([O-])c1cccc(C(F)(F)F)c1
not listed: [12] | [20]
inactive: all other assays above

O=C(Nc1ccc(C(=O)O)c(O)c1)c1ccccc1
not listed: [11]
inactive: all other assays above

CCc1c(C)cc(N)c(CC)c1N
not listed: [11] | [13] | [15] | [16] | [17] | [20]
inactive: all other assays above

Cc1cc(O)c(Cl)c(C)c1Cl
not listed: [11] | [19]
inactive: all other assays above
